HPGD block: inhibitors of human 15-hydroxyprostaglandin dehydrogenase (HPGD). P15428. purified HPGD, NADH fluorescence kinetic, PGE2 substrate. Potency, µM, actives largely listed as inhibitors. 4.3% of 150,000 active
Target sequence (P15428 whole entry, looked up): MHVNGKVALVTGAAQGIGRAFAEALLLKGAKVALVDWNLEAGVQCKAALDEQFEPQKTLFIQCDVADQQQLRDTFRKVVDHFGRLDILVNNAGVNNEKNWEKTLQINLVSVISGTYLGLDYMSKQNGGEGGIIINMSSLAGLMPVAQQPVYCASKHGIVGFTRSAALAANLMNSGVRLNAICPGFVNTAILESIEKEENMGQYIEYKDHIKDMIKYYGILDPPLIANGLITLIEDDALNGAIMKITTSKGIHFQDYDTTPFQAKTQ
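20 nM HPGD preincubated 15 min at room temperature with compound in 50 mM Tris-HCl pH 8, 0.01% Tween 20. Started with 1 mM NAD+ and 30 uM prostaglandin E2; NADH fluorescence (360/450 nm) read 5 times over 30-s intervals, last minus first.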
JMJD2E inh: inhibitors of human JMJD2E histone demethylase; JMJD2E catalytic domain, FDH-coupled NADH fluorescence (FDH is formaldehyde dehydrogenase); AID 2147; B2RXH2; Potency, µM (doses to about 57.1 µM), most hits filed as inhibitors; 1.6% of 230,000 active; note: nearly all actives have a fitted effect of over 50% in size
Target sequence (B2RXH2 1-337 limits assumed): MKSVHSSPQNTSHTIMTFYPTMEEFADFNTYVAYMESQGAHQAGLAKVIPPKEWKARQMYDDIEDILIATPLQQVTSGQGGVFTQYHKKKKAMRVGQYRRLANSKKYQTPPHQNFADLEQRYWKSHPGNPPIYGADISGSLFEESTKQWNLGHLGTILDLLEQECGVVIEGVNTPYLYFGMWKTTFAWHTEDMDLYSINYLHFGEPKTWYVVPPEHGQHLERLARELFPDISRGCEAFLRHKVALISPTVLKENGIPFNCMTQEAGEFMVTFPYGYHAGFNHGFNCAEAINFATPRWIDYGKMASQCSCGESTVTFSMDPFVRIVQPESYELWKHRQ
PNC inhibitor: perinucleolar compartment assembly inhibition; 3.1% of 140,000 active; activity change (PNC), negative = inhibition, % at 10 µM; AID 2417; PC3M PTB-GFP, PNC prevalence imaging, 16 h; hits give low values;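 active = readout at or below -70, meaning at least 70% loss of cells showing the perinucleolar compartment, a nuclear body marking cancer cells; inconclusive = readout between -30 and a set limit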
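Read-out is percentage of cells bearing a perinucleolar compartment, from automated 20x imaging of fixed, Hoechst-stained PC3M PTB-GFP cells. Cells were seeded 4 h, then exposed 16 h to compound (23 nl of library stock) in duplicate plates.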
ALDH1A1 inh: inhibitors of human aldehyde dehydrogenase 1A1. Purified ALDH1A1, NADH fluorescence, propionaldehyde substrate. Potency, µM (series often up to 75.3 µM), usual class: inhibitors. 7.3% of 220,000 active. AID 1030
A number is an active result; ! = repeats disagree; [ ] = dose if it differs, or a comment. An excerpt weighted towards active compounds, which were near 11% of everything screened. Unless noted, calls come from the whole dose curve; as a rule, active = well fitted inhibition curve with a large enough effect (not every such curve was filed as active); inconclusive = small, poorly fitted or top-dose-only effect, or another doubt; inactive = no such curve, though single readings can be large or run the other way.

For c1ccc(C[n+]2cccc(-c3cc4ccccc4[nH]3)c2)cc1 the results were HPGD block inactive and ALDH1A1 inh inactive[13.5 µM].
`O=C(COC(=O)c1ccc2c(c1)OCO2)NCc1ccc(Cl)cc1` gave HPGD block inactive, JMJD2E inh inactive, PNC inhibitor inconclusive and ALDH1A1 inh inactive.
Cc1nn2c(C(F)(F)F)cc(-c3ccc(Cl)cc3)nc2c1C(=O)N1CCOCC1 was read as HPGD block inconclusive, JMJD2E inh inactive, PNC inhibitor inconclusive and ALDH1A1 inh 11µM.
CCC(CC)C(=O)c1c[nH]c(C(=O)NN)c1 was read as JMJD2E inh inactive and ALDH1A1 inh 7.9µM.
`O=c1[nH]c2cc3c(cc2cc1CN(Cc1cccnc1)Cc1nnnn1Cc1ccco1)OCCO3` gave HPGD block inconclusive, JMJD2E inh inconclusive, PNC inhibitor inactive and ALDH1A1 inh inconclusive.
`O=C(COc1ccccc1)NC(=S)Nc1cccc(NC(=O)c2ccccc2Cl)c1` gave JMJD2E inh inactive, PNC inhibitor inactive and ALDH1A1 inh 10µM.
O=C(CCSc1ccccc1)Nc1ncccn1 was read as HPGD block inactive, JMJD2E inh inactive, PNC inhibitor inactive and ALDH1A1 inh inactive.
`CN1CCN(CCCc2c3c(cc4c2CCC4)CCC3)CC1` gave HPGD block inactive, JMJD2E inh inactive, PNC inhibitor inactive and ALDH1A1 inh inactive.
`CCOc1ccc(NC(=S)N(CCCN2CCOCC2)Cc2cn(C)c3ccccc23)cc1` gave HPGD block inactive, JMJD2E inh inactive, PNC inhibitor inconclusive and ALDH1A1 inh 4µM.
c1ccc(-n2c(SCC3CCCCO3)nnc2-c2cnccn2)cc1 (centres undefined) was read as HPGD block 28µM, JMJD2E inh inactive, PNC inhibitor inactive and ALDH1A1 inh inconclusive.
For Cc1ccc(NCN2C(=O)C(=O)c3ccccc32)nc1 the results were HPGD block inactive, JMJD2E inh inactive, PNC inhibitor inconclusive and ALDH1A1 inh 0.14µM.
For CN(C)N1C(N)=C(C#N)C(c2cccs2)C2=C1CCCC2=O (centres undefined) the results were JMJD2E inh inactive and ALDH1A1 inh inconclusive.
For C=CC(c1ccccc1)C(C(=O)c1ccccc1)N(C)C (centres undefined) the results were JMJD2E inh inactive and ALDH1A1 inh inactive.
CCCCS(=O)(=O)N1CCc2nc(-c3ccc(OC)cc3C)c3c(c2C1)CO[C@@H](c1ccccc1)C3 was read as HPGD block inactive, JMJD2E inh inactive[11.4 µM] and ALDH1A1 inh 0.45µM.
Screening C[C@H]1/C=C\CC(=O)OC[C@H](C)C(=O)N2CCC[C@@H]2C(=O)OC1 returned ALDH1A1 inh inactive[13.5 µM].
Screening O=c1c2ccccc2c(=O)n(Cc2ccccc2)n1Cc1ccccc1 returned HPGD block inactive, JMJD2E inh inconclusive, PNC inhibitor inactive and ALDH1A1 inh inconclusive.
Screening Cc1ccc(-n2c(N)c(C(=O)N3CCN(C)CC3)sc2=S)cc1 returned HPGD block 11µM, JMJD2E inh inactive, PNC inhibitor inconclusive and ALDH1A1 inh 22µM.
For C=C1C[C@@]23C[C@]1(O)CC[C@@H]2[C@]12C=C[C@@H](O)[C@](C)(C(=O)O1)[C@H]2[C@H]3C(=O)O the results were HPGD block inactive, JMJD2E inh inactive and ALDH1A1 inh inactive.
COC(=O)CSc1nc2sc3c(c2c(=O)[nH]1)CCC3 was read as JMJD2E inh inactive.
c1ccc(Cc2nn3c(C4COc5ccccc5O4)nnc3s2)cc1 (centres undefined) was read as HPGD block 8.9µM, JMJD2E inh inactive, PNC inhibitor inconclusive and ALDH1A1 inh 2µM.
`Cn1cccc1/C=C1\SC(=S)N(NC(=O)c2ccccc2)C1=O` gave HPGD block inactive, JMJD2E inh inactive, PNC inhibitor inactive and ALDH1A1 inh inactive.
`O=C(Nc1nc2ccccc2n1CCN1CCOCC1)c1cn(-c2ccccc2)nc1-c1ccccc1` gave HPGD block inconclusive, JMJD2E inh 25µM, PNC inhibitor inconclusive and ALDH1A1 inh inconclusive.
O=c1c2cc(NC(=S)NCCN3CCCCCC3)ccc2nc2n1CCCCC2 was read as JMJD2E inh inconclusive and ALDH1A1 inh 20µM.
Screening CC(C)c1nnc(SCC(=O)NCCC2=CCCCC2)n1N returned HPGD block 16µM, JMJD2E inh inactive, PNC inhibitor inconclusive and ALDH1A1 inh 20µM.
CCc1cccc(C)c1NC(=S)N(CCOC)C(C)c1ccco1 (centres undefined) was read as JMJD2E inh inactive.
COC(=O)c1cc(NC(=O)c2cc(C)oc2C)cc(C(=O)OC)c1 was read as HPGD block inactive, JMJD2E inh inactive, PNC inhibitor -100 and ALDH1A1 inh 25µM.
`Cc1ccc2c(Cl)c(C(=O)NCC3CCCO3)sc2c1` (centres undefined) gave HPGD block 14µM, JMJD2E inh inactive, PNC inhibitor inactive and ALDH1A1 inh inactive.
O=[N+]([O-])c1ccc(CSCc2ccc(Cl)cc2)cc1 was read as HPGD block inactive and ALDH1A1 inh inactive[13.5 µM].
`COCCCNC(=S)N/N=C/c1ccccc1O` gave JMJD2E inh 28µM and ALDH1A1 inh inconclusive.
For COC(=O)/C=C/C(=O)Nc1cccnc1 the results were JMJD2E inh inconclusive, PNC inhibitor inactive and ALDH1A1 inh inactive.
`CCC(Oc1ccccc1)C(=O)N1CCN(c2ccccn2)CC1` (centres undefined) gave HPGD block inactive, JMJD2E inh inactive, PNC inhibitor -132 and ALDH1A1 inh inactive.
For O=C(Cc1cccs1)Nc1cccc(-c2ccc3nncn3n2)c1 the results were JMJD2E inh inactive and ALDH1A1 inh inconclusive.
`O=C1COc2ccc(C(=O)COC(=O)Cn3cnc4ccccc43)cc2N1` gave HPGD block inactive, JMJD2E inh inactive, PNC inhibitor inconclusive and ALDH1A1 inh 28µM.
For CCN(CC)CC(=O)Nc1ccccc1SCC(=O)Nc1ccsc1C(=O)OC the results were JMJD2E inh inactive and ALDH1A1 inh inactive.
For CC(Oc1ccccc1)C(=O)Nc1cccc([N+](=O)[O-])c1 (centres undefined) the results were JMJD2E inh inactive and ALDH1A1 inh inactive.
Screening Cc1ccc(Cn2nnc3c(=O)[nH]c(C4CCN(C(=O)c5cccs5)CC4)nc32)cc1 returned HPGD block 14µM, JMJD2E inh inactive, PNC inhibitor inactive and ALDH1A1 inh inactive.
Cn1c(-c2csc(-c3ccccc3)n2)n[nH]c1=S was read as JMJD2E inh inactive and ALDH1A1 inh inactive.
C=CCSc1nc2c(c(=O)[nH]1)C(c1ccccc1)C(C#N)=C(N)O2 (centres undefined) was read as JMJD2E inh inactive.

Screening results: PubChem BioAssay, National Center for Advancing Translational Sciences (NCATS)
